High-throughput results (PubChem)
PAFAH2 FP inh = PAFAH2 enzyme inhibitors, primary screen, biochemical, fluorescence polarization, human | recombinant PAFAH2, FP-rhodamine activity probe | Platelet-activating factor acetylhydrolase 2, cytoplasmic (Homo sapiens), Q99487 | inhibition, % at 3.39 µM | 340,000 compounds, 0.99% hits | AID 492956, 2010;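 active = inhibition above the mean over all tested compounds plus 3 SD, cut at about 30% in these data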;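 note: inhibitors block probe labeling of enzyme so polarization drops; 0% = enzyme with DMSO and 100% = wells lacking PAFAH2 protein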
Fh CTSL1 inh = Fasciola hepatica cathepsin L1 inhibitors, primary screen, counter-screen for PFM18AAP inhibitor project, biochemical, QFRET, fluorogenic peptide substrate; recombinant F. hepatica cathepsin L1, Z-Leu-Arg-MCA fluorescence; inhibition, % at 5.96 µM; 300,000 compounds, 0.49% hits;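 active = inhibition above the mean of all tested compounds plus 3 SD, set per screening campaign, cut at about 17% in these data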;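 note: 0% = plate median of test compound wells and 100% = 1 µM Z-Phe-Ala-diazomethylketone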
pPAFAH FP inh = pPAFAH enzyme inhibitors, primary screen, biochemical, fluorescence polarization, human. Platelet-activating factor acetylhydrolase (Homo sapiens), Q13093. recombinant pPAFAH, FP-rhodamine probe fluorescence polarization. inhibition, % at 3.39 µM. 330,000 compounds, 1.5% hits. AID 463082, 2010;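 active = inhibition above the mean inhibition across the screen plus 3 SD, cut at about 25% in these data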;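 note: inhibitors block binding of the rhodamine activity-based probe so polarization drops; 0% = enzyme with DMSO and 100% = wells lacking pPAFAH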
PAFAH1B2 inh = PAFAH1B2 enzyme inhibitors, primary screen, biochemical, fluorescence polarization, human. inhibition, % at 3.39 µM. 340,000 compounds, 1.2% hits. Platelet-activating factor acetylhydrolase IB subunit alpha2 (Homo sapiens), P68402. recombinant PAFAH1B2, FP-rhodamine activity probe;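 active = inhibition above the mean of all tested compounds plus 3 SD, cut at about 24% in these data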;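 note: 0% = enzyme with DMSO and 100% = wells lacking PAFAH1B2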
PP5 primary = PP5 phosphatase inhibitors, primary screen, biochemical, fluorescence. Serine/threonine-protein phosphatase 5 (Homo sapiens), P53041. purified PP5c, OMFP substrate fluorescence. 320,000 compounds, 0.18% hits. inhibition, % at 6.7 µM;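 active = inhibition above the campaign's mean inhibition across all tested compounds plus 3 SD, cut at about 9.5% in these data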;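 note: 0% = DMSO only and 100% = 100 µM cantharidin control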
PAFAH1B3 FP inh = PAFAH1B3 enzyme inhibitors, primary screen, biochemical, fluorescence polarization, human; AID 492972, 2010; recombinant PAFAH1B3, FP-rhodamine probe; Platelet-activating factor acetylhydrolase IB subunit alpha1 (Homo sapiens), Q15102; 340,000 compounds, 0.28% hits; inhibition, % at 3.39 µM;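 active = inhibition above the screen-wide average of all tested compounds plus 3 SD, cut at about 25% in these data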;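 note: 0% = enzyme with DMSO only and 100% = wells lacking PAFAH1B3 protein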
Target sequence (Q15102 whole entry, looked up): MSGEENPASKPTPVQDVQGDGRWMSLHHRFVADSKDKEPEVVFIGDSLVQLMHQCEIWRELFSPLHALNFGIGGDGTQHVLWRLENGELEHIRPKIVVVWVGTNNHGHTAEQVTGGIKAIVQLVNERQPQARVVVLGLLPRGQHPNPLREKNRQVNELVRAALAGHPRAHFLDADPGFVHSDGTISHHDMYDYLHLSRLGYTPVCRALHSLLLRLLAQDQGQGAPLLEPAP
An asterisk follows results filed as active; / = not tested or not shown. Only some compounds are listed: those with a hit (about 3% of all), similar ones and a draw of the others.

SMILES	PAFAH2 FP inh	Fh CTSL1 inh	pPAFAH FP inh	PAFAH1B2 inh	PP5 primary	PAFAH1B3 FP inh
C=CC[C@H](CC(=O)N(CCO)Cc1ccccc1)C(=O)N[C@H](COC(=O)[C@@H](CC=C)Cc1ccc(F)cc1)Cc1ccccc1	-1	/	4	57*	/	3
N#Cc1c(NC(=O)c2ccc([N+](=O)[O-])o2)sc2c1CCC2	7	3	10	12	4	6
CCOc1ccc(CCNC(=O)c2ccc3c(=O)[nH]c4c(C(=O)NC(C)C)sc(=S)n4c3c2)cc1	29	1	29*	12	3	15
COc1ccc(NC(=O)c2ccccc2NS(=O)(=O)c2ccc(C)cc2)c([N+](=O)[O-])c1	13	-4	16	-1	0	10
Cc1ccc2[nH]c(O)c(N=NC(=O)c3ccc(NS(=O)(=O)c4cccs4)cc3)c2c1	0	3	26*	26*	1	10
COc1cc(/C=N/Nc2ccccc2[N+](=O)[O-])ccc1OC(=O)c1ccccc1F	-9	14	3	0	0	-2
Cc1cc(S(=O)(=O)Nc2ccc(C(=O)NCc3ccncc3)cc2)ccc1F	0	2	1	3	2	-4
CC1CCCC(NC(=O)COC(=O)COc2ccccc2Cl)C1C (configuration not stated)	4	-12	0	-2	1	1
O=C(NCc1ccco1)c1cc2c(s1)CSC2	/	0	28*	/	3	/
COCCNC(=O)C(=O)NCC(c1ccc2c(c1)OCO2)N1CCN(c2ccc(F)cc2)CC1 (configuration not stated)	4	-4	-3	-2	0	3
CSc1ccccc1NC(=O)COC(=O)c1c[nH]c(=O)[nH]c1=O	0	-1	2	4	-2	-3
Nc1nc(-c2cccc(F)c2)cs1	1	-3	-2	45*	2	7
CCN(CC)S(=O)(=O)c1ccc(C(=O)OCC(=O)NCc2ccco2)cc1	-1	-2	17	-2	0	11
COc1ccc(C(=O)N2CCc3[nH]nc(-c4ccccc4)c3C2)cc1	-3	8	-4	0	-1	3
O=C(COC(=O)c1c[nH]c2ccccc12)NC1CCCCC1	83*	/	28*	6	2	9
CCOC(=O)Cc1nn(Cc2ccc(Cl)cc2)c(=O)c2ccccc12	1	18*	-7	4	4	3
CCC(CCC(=O)Nc1cccc([N+](=O)[O-])c1)C(=O)O (configuration not stated)	2	2	1	2	0	3
COc1ccc(S(=O)(=O)Nc2cccc3c2O[C@H](CN(C)Cc2ccc(Oc4ccccc4)cc2)[C@@H](C)CN([C@H](C)CO)C3=O)cc1	6	/	26*	-2	/	4
Fc1cccc(F)c1[B-](F)(F)F	-6	/	/	8	/	3
CN(C)P(=O)(Nc1cccc2ccccc12)Nc1cccc2ccccc12	-11	/	-1	-1	0	7
C=CC[C@@H](CC(=O)NCCO)C(=O)N[C@@H](COC(=O)[C@@H](CC=C)CC(=O)OC(C)(C)C)Cc1c[nH]c2ccccc12	6	/	7	9	/	10
COc1ccccc1N1CCN(C(=O)c2ccc3c(c2)NC(=O)C(CSCc2ccccc2C)N3)CC1 (configuration not stated)	/	2	25*	/	0	/
Cc1cc(C)n(C(=O)c2ccc(NC(=O)C3CC3)cc2)n1	2	-1	9	4	1	2
O=C1CSC(=S)N1/N=C/c1cc(Br)ccc1O	/	-2	17	/	1	/
CSc1ccc(S(=O)(=O)NCc2ccc(Cl)cc2Cl)cc1	1	-2	-1	29*	4	4
Cc1sc(-n2c(C)cc(/C=C3\SC(=S)NC3=O)c2C)c(C#N)c1C	15	4	31*	1	0	10
COc1ccc(C)cc1NC(=O)C1CCN(C(=O)c2ccc(C(C)(C)C)cc2)CC1	0	2	5	7	4	1
O=C(O)c1ccc(CSCc2ccccc2Cl)o1	-1	1	4	30*	-3	13
Cc1ccc(SCCC(=O)OCC(=O)Nc2ccc(C(N)=O)cc2)cc1	13	/	8	26*	-1	1
